# PubChem BioAssay
# Several values for one entry are separate records, joined by “and”; a condition that tells them apart may be missing. Equal values may be shown once. Activity calls are given as the source filed them.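 Rule for the calls, unless noted: active = compounds whose cell count with miR-34 switched on is under 0.7 times the count with it off; inactive = the rest.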
# Tests used:
# [1] = viability loss with induced miR-34 in A549 – imaging, A549 dox-inducible miR-34, nuclei and caspase counts, primary screen (AID 1347080); settings: A549 miR-34 inducible, Hoechst nuclei count, 48 h
# [2] = MELAS cybrid and Rieske KO viability enhancers – cell-based, MELAS cybrids, Rieske KO mouse fibroblasts, CellTiter-Glo, primary screen (AID 1508586;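 active = mean z-score across replicates of 1.96 or higher in either the MELAS or the Rieske mutant cell line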;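 note: z relative to plate mean and SD of compound and empty wells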); settings: low glucose
# [3] = galactose survival enhancers in mitochondrial complex I cybrids – cell-based, galactose medium, ATP luminescence, primary screen (AID 1645843;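 active = z-score of at least 1.8 in each of two replicates, scored against plate mean and spread of sample wells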;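 note: positive z means more ATP and so rescue of galactose-driven cybrid death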); settings: complex I mutant cybrid cells, 72 h, stronger effect = higher value
# [4] = P. berghei load reduction in hepatocytes – cell-based, HepG2, luciferase luminescence, HepG2 viability, primary screen (AID 624349; in the data active = parasite load remaining mostly below about 12%, no sharp cut-off; inactive = mostly above about 10%;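 note: 100% = mean of DMSO negative control wells on the same plate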); settings: P. berghei liver stage in HepG2, luciferase luminescence, concentration not given here; parasite load remaining: stronger effect = lower value; viability: measured here: HepG2 viability without parasites
# [5] = target: NAD(+) hydrolase SARM1 (Homo sapiens) (UniProt Q6SZW1); assay: blocking NAD cleavage by SARM1 SAM-TIR – cell lysate, NAD-Glo luminescence (AID 1508614;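 active = compound whose remaining NAD level is above about 45 nM, limit read from the data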;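 note: higher remaining NAD means stronger inhibition of SARM1 NADase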); settings: SAM-TIR HEK293T lysate NADase, at 1 µM, stronger effect = higher value
# [6] = target: Mitogen-activated protein kinase 7 (Homo sapiens) (UniProt Q13164); assay: Gal4-ERK5 driven luciferase induction – cell-based, HTS, primary screen (AID 1508626;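 active = luciferase signal above three times the same-plate solvent-only control wells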;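 note: luciferase driven by Gal4-ERK5 fusion binding five Gal4 sites before minimal TATA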); settings: HeLa Gal4-ERK5 transactivation, 18 h, at 5 µM, stronger effect = higher value
# [7] = compounds altering viability of human ES cells (AID 493140; call rule not given here;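 note: cells exposed to compounds for four days before counting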); settings: human embryonic stem cell survival screen; stronger effect = higher value
# [8] = stronger effect = lower value, cell number ratio, induced over uninduced
# [9] = measured here: relative caspase fold change +Dox/-Dox
# [10] = measured here: total cells with miR-34 induction, stronger effect = lower value
# [11] = measured here: total cells without miR-34 induction
# [12] = MELAS cybrid survival, CellTiter-Glo 48 h, stronger effect = higher value
# [13] = Rieske KO mouse fibroblast survival, CellTiter-Glo 72 h
# NAD(+) hydrolase SARM1 (Homo sapiens), sequence (Q6SZW1 whole entry, looked up, the tested form may be a part): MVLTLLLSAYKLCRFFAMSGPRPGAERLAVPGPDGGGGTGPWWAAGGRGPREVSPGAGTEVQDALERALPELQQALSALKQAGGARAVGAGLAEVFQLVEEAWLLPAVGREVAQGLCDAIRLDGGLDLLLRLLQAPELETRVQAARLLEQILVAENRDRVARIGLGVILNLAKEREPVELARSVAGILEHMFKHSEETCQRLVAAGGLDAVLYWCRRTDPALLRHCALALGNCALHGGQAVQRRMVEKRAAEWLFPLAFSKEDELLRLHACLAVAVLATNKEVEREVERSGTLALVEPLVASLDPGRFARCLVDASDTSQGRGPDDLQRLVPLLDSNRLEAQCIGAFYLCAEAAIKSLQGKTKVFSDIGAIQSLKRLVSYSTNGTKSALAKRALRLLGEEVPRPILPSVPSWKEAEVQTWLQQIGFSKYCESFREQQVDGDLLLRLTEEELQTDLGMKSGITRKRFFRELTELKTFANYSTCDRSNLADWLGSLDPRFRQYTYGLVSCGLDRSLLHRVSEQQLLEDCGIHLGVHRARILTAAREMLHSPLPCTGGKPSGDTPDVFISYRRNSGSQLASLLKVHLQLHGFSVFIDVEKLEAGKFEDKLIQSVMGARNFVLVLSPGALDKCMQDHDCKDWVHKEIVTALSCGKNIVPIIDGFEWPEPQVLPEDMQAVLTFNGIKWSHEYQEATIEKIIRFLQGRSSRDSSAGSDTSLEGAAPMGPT
# Mitogen-activated protein kinase 7 (Homo sapiens), sequence (Q13164 whole entry, looked up, the tested form may be a part): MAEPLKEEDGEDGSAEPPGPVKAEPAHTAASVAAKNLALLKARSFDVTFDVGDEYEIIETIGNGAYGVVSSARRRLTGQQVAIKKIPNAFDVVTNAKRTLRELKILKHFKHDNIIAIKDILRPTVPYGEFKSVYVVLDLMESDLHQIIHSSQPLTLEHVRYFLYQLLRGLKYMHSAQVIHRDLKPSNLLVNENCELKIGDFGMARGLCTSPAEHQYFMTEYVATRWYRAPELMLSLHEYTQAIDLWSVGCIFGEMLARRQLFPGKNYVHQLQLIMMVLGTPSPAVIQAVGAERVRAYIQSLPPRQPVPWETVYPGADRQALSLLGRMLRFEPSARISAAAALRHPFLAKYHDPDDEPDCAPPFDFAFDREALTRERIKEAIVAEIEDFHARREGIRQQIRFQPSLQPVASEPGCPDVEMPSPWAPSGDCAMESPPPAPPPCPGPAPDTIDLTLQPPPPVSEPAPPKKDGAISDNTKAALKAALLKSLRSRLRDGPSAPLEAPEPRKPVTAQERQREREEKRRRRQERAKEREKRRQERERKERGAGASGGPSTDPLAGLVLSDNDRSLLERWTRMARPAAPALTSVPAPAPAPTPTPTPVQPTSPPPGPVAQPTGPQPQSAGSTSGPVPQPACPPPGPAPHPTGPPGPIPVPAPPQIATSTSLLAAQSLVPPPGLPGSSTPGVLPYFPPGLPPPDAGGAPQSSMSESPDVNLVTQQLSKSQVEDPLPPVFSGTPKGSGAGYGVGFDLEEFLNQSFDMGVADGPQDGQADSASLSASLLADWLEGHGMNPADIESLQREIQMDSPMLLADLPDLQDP
SMILES,"fold change [1, 8]","fold change [1, 9]","cell count [1, 10]","cell count [1, 11]","z-score [2, 12]","z-score [2, 13]",z-score [3],parasite load remaining [4],viability [4],fold change ([1]; stronger effect = lower value),remaining NAD [5],luciferase signal [6],survival [7]
Cc1ccc(C(C)Nc2ncnc3sccc23)cn1 (stereo not given),0.921 (inactive),1.09,5250,5700,-0.723 (inactive),-0.439,-0.4 (inactive),,,,,,
CN1C[C@H](C(=O)N[C@]2(C)O[C@@]3(O)[C@@H]4CCCN4C(=O)[C@H](Cc4ccccc4)N3C2=O)C=C2c3cccc4[nH]cc(c34)C[C@H]21,,1.34,8820,10200,-0.409 (inactive),-0.32,1.08 (inactive),33.4% (inactive),106%,0.866 (inactive),10 nM (inactive),80 AU (inactive),
CC1OC(OC2CC(O)[C@]3(CO)[C@H]4C(O)C[C@]5(C)C(C6=CC(=O)OC6)CC[C@]5(O)[C@@H]4CC[C@]3(O)C2)C(O)C(O)C1O (stereo not given in full),0.851 (inactive),1.17,388,456,0.346 (inactive),-0.151,,,,,,,
C1CCN(C2CCNCC2)CC1,0.919 (inactive),0.5,8270,9000,-1.03 (inactive),0.0453,0.44 (inactive),,,,,,
C=C1C[C@@H]2[C@@H](CC[C@@]3(C)C(=O)CC[C@@H]23)[C@@]2(C)C=CC(=O)C=C12,,1.02,7640,7540,-0.495 (inactive),0.156,,,,1.01 (inactive),,,
CCCCC(C#N)(Cn1cncn1)c1ccc(Cl)cc1 (stereo not given),,1.46,9220,9830,0.49 (inactive),-0.243,0.815 (inactive),18.9% (inactive),67.5%,0.938 (inactive),,,
CCCC(=O)OCC[N+](C)(C)C,,0.999,10000,10700,0.357 (inactive),0.101,0.43 (inactive),42.8% (inactive),107%,0.934 (inactive),,,
NCCc1ccc(S(N)(=O)=O)cc1,,0.315,9210,10400,-0.0994 (inactive),0.0645,0.495 (inactive),,,0.884 (inactive),,,
COc1ccc(S(=O)(=O)N(CCO)c2ccccc2CN(C)CC=Cc2ccc(Cl)cc2)cc1,0.937 (inactive),0.634,5210,5560,-0.474 (inactive),-0.774,,,,,,,
C[C@]12NC(Cc3ccccc31)c1ccccc12,,0.318,8080,8230,-0.147 (inactive),-0.0728,,,,0.981 (inactive),,,
C[C@]12CC[C@@H]3[C@@H](CC[C@@]45O[C@@H]4C(O)=C(C#N)C[C@]35C)[C@@H]1CCC2O (stereo not given in full),,0.921,7740,8440,-0.378 (inactive),0.316,,,,0.917 (inactive),,,
CC(=O)O[C@H]1CC[C@@]2(C)C(=CC[C@@H]3[C@@H]2CC[C@]2(C)C(=O)CC[C@@H]32)C1,,1.2,9250,10400,0.711 (inactive),-0.302,,73.2% (inactive),93.1%,0.892 (inactive),,56 AU (inactive),0.583 (inactive)
CCC(C)(C)O,,0.901,9020,9470,,,,,,0.953 (inactive),10 nM (inactive),,
C[C@]12CC[C@@H](O)C[C@@H]1CC[C@@H]1[C@@H]2CC[C@]2(C)C(=O)CC[C@@H]12,,1.48,8170,9410,0.119 (inactive),-0.286,,90.4% (inactive) and 71.8% (inactive),90.3% and 79.5%,0.869 (inactive),,,13.1 (inactive)
CCOC(=O)c1cncn1[C@@H](C)c1ccccc1,,0.906,8390,8960,-0.428 (inactive),-0.415,,94.8% (inactive),128%,0.937 (inactive),,,
CCC1=C[C@@H]2CN3CCc4c([nH]c5ccccc45)[C@@](C(=O)OC)(C2)[C@@H]13,0.949 (inactive) and 0.823 (inactive),1.22 and 0.88,8480 and 6230,8930 and 7580,-0.196 (inactive) and 0.501 (inactive),-0.315 and -0.157,,9.8% (inactive),47.4%,,,,
